Assay [1] concerns the target Thyrotropin receptor (Homo sapiens) (UniProt P16473). As to the kind of experiment: qHTS assay to identify small molecule antagonists of the thyroid stimulating hormone receptor (TSHR) signaling pathway (AID 1259385; calls by dose curve; further: nearly all actives have a fitted effect of over 20% in size). In short, it runs like this: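 Antagonist mode: compound-treated TSHR-expressing HEK293 cells were stimulated with 1.5 ng/mL TSH (final) in presence of Ro20-1724 for 30 min at RT. HTRF cAMP detection after 1 h; each compound tested at 15 concentrations, triplicate.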
Background: qHTS replaces the single test concentration by a dilution series.

Assay [2] in a line: qHTS assay to identify small molecule agonists of the estrogen receptor alpha (ER-alpha) signaling pathway in the presence of an antagonist - cell viability counter screen (AID 1259386).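 Further: series mostly up to about 92 µM; cells exposed to compounds for 22 h at 37 °C before the viability read; nearly all actives have a fitted effect of over 30% in size.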 In short, it runs like this: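 The test measures whether compounds kill ER-alpha reporter cells (VM7Luc4E2) under antagonist co-treatment (ICI-182,780, 10.0nM). Fluorescence from CellTiter-Fluor is read after a 22hr exposure.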

The target of assay [3] is Progesterone receptor (Homo sapiens) (UniProt P06401). The assay can be described thus: qHTS assay to identify small molecule agonists of the progesterone receptor (PR) signaling pathway (AID 1346784; calls by dose curve; further: nearly all actives have a fitted effect of over 30% in size; further: potency means the concentration at half of the fitted maximal effect). In short, it runs like this: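 HEK 293T PR-UAS-bla reporter cells, 2% charcoal-stripped FBS; 6 hr settle at 37C/5% CO2, compound (DMSO) 16 hr, LiveBLAzer B/G FRET substrate 2 hr RT, fluorescence intensity read.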
Progesterone receptor (Homo sapiens), sequence (P06401 whole entry, looked up): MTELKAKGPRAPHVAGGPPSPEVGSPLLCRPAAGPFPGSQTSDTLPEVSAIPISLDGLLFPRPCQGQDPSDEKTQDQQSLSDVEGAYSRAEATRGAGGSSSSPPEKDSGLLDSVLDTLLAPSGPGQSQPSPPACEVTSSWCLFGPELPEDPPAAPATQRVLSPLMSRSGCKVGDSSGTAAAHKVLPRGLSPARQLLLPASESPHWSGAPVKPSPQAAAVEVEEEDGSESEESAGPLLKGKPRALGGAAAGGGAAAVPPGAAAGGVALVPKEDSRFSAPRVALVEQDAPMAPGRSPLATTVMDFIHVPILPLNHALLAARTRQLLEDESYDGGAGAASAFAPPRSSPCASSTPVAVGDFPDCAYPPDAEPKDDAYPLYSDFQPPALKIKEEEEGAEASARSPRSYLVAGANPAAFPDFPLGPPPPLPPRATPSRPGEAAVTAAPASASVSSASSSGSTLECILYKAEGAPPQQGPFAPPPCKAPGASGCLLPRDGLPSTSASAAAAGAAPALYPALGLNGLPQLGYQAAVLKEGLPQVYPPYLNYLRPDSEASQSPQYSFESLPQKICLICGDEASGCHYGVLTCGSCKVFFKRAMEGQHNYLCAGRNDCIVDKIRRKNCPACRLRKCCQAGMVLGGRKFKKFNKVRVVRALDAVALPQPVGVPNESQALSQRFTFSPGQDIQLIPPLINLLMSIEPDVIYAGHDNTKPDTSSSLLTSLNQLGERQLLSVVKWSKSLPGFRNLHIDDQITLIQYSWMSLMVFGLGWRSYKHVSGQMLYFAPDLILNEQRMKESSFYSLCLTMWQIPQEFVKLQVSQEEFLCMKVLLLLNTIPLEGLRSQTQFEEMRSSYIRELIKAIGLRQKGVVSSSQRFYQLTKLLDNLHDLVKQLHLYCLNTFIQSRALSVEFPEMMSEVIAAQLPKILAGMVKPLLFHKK

Assay [4] shares this target. As to the kind of experiment: qHTS assay to identify small molecule antagonists of the progesterone receptor (PR) signaling pathway (AID 1346795; active means well fitted inhibition curve with a large enough effect in the signal ratio in the repeat runs, not every such curve was filed as active; the % refers to the signal ratio; further: potency means the concentration at half of the fitted maximal effect). The procedure, abridged: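 Beta-lactamase reporter, HEK293T PR-UAS-bla line; 2% charcoal-stripped FBS; 6 hr pre-incubation, 37C/5% CO2. Compound + R5020 1 nM final, 16 hr. LiveBLAzer B/G FRET substrate, 2 hr RT; fluorescence intensity read.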

Assay [5] can be described thus: qHTS assay to identify small molecule antagonists of the progesterone receptor (PR) signaling pathway - cell viability counter screen (AID 1346798). Further: series mostly up to about 92 µM; nearly all actives have a fitted effect of over 50% in size. The procedure, abridged: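 Luminescence readout (CellTiter-Glo, 30 min, RT) of viability in PR-UAS-bla HEK293T cells exposed to compound and R5020 agonist for 16 hr at 37C, 5% CO2; run in the same wells as the beta-lactamase reporter read.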

Assay [6] in a line: qHTS assay to identify small molecule agonists of the progesterone receptor (PR) signaling pathway - cell viability counter screen (AID 1346799; calls by dose curve; further: nearly all actives have a fitted effect of over 45% in size). In short, it runs like this:
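HEK293T PR-UAS-bla, 3,000 cells/well, 2% charcoal-stripped FBS; 6 h settle, compound 16 h at 37C/5% CO2; LiveBLAzer 2 h RT, then CellTiter-Glo 30 min RT, luminescence read.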

Assay [7] in a line: qHTS assay to identify small molecule antagonists of the TGF-beta/Smad signaling pathway - cell viability counter screen (AID 1346824). Further: nearly all actives have a fitted effect of over 50% in size. In short, it runs like this: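 Cytotoxicity counter-screen run in the same wells as the beta-lactamase Smad reporter read: CellTiter-Glo luminescence after 30 min at room temperature. HEK 293T SBE-bla cells had 5 hr compound exposure at 37 C with TGF-beta1 (0.25 ng/mL stock).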

A short description of assay [8]: qHTS assay to identify small molecule agonists of the TGF-beta/Smad signaling pathway - cell viability counter screen (AID 1346829). Further: top concentration of the series differs between compounds; nearly all actives have a fitted effect of over 45% in size. In short, it runs like this: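 Compound-treated SBE-bla HEK 293T cells (5 hr, 37 C) were assessed for viability with CellTiter-Glo in parallel with the reporter read.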
A short description of assay [9]: qHTS assay to identify small molecule agonists of the TGF-beta/Smad signaling pathway (AID 1346859; active means well fitted activation curve with a large enough effect in the signal ratio in the repeat runs, not every such curve was filed as active; the % refers to the signal ratio; further: series mostly up to about 77 µM). The procedure, abridged: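 Read-out: fluorescence at 460 and 530 nm (405 nm excitation) after a 2 hr room-temperature incubation with beta-lactamase FRET substrate. SBE-bla HEK 293T cells had been treated with test compounds for 5 hr at 37 C.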
Assay [10] addresses Thyrotropin-releasing hormone receptor (Homo sapiens) (UniProt P34981). The assay can be described thus: qHTS assay to identify small molecule antagonists of the thyrotropin-releasing hormone receptor (TRHR) signaling pathway (AID 1346877; active means well fitted inhibition curve with a large enough effect in the repeat runs, not every such curve was filed as active; further: series mostly up to about 51 µM). In short, it runs like this: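 Overnight-plated (18 h, 37 °C) HEK293 cells expressing TRHR were dye-loaded 2 h, treated with compound, then stimulated with TRH at 1 nM final. Fluorescence intensity was captured every second for 3 min.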

Assay [11] has the same target. As to the kind of experiment: qHTS assay to identify small molecule agonists of the thyrotropin-releasing hormone receptor (TRHR) signaling pathway (AID 1346891; calls by dose curve;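 further: HEK293 cells expressing TRHR with calcium dye readout; series mostly up to about 58 µM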). In short, it runs like this:
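HEK293/TRHR cells, 1500 per well, 18 h 37 °C; Ca dye 2 h 37 °C; pin-tool compound addition (agonist mode); kinetic fluorescence 3 min, 1 s reads; 15 concentrations, triplicate.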

Assay [12] can be described thus: Human pregnane X receptor (PXR) small molecule agonists, qHTS cell viability counter screen (AID 1346977). Further: nearly all actives have a fitted effect of over 50% in size. The procedure, abridged:
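Fluorescence read-out (CellTiter-Fluor) of viability in PXR-Luc HepG2 cells, multiplexed with the luciferase agonist read. Compounds in DMSO added after 5hr plating; 24hr total exposure at 37C, 5% CO2.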

Assay [13] in a line: Caspase-3/7 induction in HepG2 cells by small molecules, qHTS assay (AID 1346978). Further: nearly all actives have a fitted effect of over 15% in size. In short, it runs like this:
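Caspase-3/7 induction was measured by Caspase-Glo 3/7 luminescence (30 min, room temperature) after a 17 hr compound exposure of wild-type HepG2 cells seeded at 2,000 per well and pre-incubated 5 hr.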

Assay [14] can be described thus: Caspase-3/7 induction in CHO-K1 cells by small molecules, qHTS cell viability counter screen (AID 1346979). Further: nearly all actives have a fitted effect of over 35% in size. The procedure, abridged:
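CHO-K1 wt, 1,500 cells/well; 5hr pre-incubation 37C/5% CO2; compound pin transfer (DMSO); 16hr exposure; CellTiter-Fluor added, 1hr, fluorescence read.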

The nature of assay [15]: Caspase-3/7 induction in CHO-K1 cells by small molecules, qHTS assay (AID 1346980). Further: nearly all actives have a fitted effect of over 15% in size. In short, it runs like this: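 Luminescent Caspase-Glo 3/7 read (30min, room temperature) quantified apoptosis induction. Cells were wild-type CHO-K1, treated with compound for 17hr at 37 C and 5% CO2.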
Assay [16] is described as follows: Caspase-3/7 induction in HepG2 cells by small molecules, qHTS cell viability counter screen (AID 1346981). Further: series mostly up to about 92 µM; nearly all actives have a fitted effect of over 30% in size. The procedure, abridged:
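Treatment of HepG2 cells with DMSO-delivered compounds ran 16 hr at 37 C following a 5-hr pre-incubation of 2,000 cells/well. CellTiter-Fluor fluorescence, read after 1 hr, served as the viability measure in a qHTS format.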

The target in assay [17] is Nuclear receptor subfamily 1 group I member 2 (Homo sapiens) (UniProt O75469). As to the kind of experiment: Human pregnane X receptor (PXR) small molecule agonists, qHTS assay (AID 1346982). Further: nearly all actives have a fitted effect of over 35% in size. Further: potency means the concentration at half of the fitted maximal effect. In short, it runs like this: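 Stable HepG2 line reporting PXR-mediated CYP3A4 expression via luciferase. Treatment: 24 hr with compounds in DMSO at 37 C. Detection: ONE-Glo luminescence.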
Nuclear receptor subfamily 1 group I member 2 (Homo sapiens), sequence (O75469 whole entry, looked up): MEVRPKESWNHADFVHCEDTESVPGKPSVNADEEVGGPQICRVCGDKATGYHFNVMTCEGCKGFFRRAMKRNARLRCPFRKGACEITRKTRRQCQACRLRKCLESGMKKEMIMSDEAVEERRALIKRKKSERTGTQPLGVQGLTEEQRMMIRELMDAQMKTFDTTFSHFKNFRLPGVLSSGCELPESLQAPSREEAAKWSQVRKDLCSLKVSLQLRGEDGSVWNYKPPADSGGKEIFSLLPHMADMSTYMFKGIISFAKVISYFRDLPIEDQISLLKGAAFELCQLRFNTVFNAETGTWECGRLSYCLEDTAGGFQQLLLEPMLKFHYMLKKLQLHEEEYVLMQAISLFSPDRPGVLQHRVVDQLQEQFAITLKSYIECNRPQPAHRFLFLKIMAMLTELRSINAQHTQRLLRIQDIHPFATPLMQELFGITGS

Assay [18] has as its target Nuclear receptor subfamily 1 group I member 2 (Rattus norvegicus) (UniProt Q9R1A7). As to the kind of experiment: Rat pregnane X receptor (rPXR) activation by small molecules, qHTS assay (AID 1346983). Further: nearly all actives have a fitted effect of over 20% in size. The note with it: rPXR luciferase reporter cells, One-Glo luminescence, 24 h; max activation: hits give high values. In short, it runs like this: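 Luminescent readout (One-Glo luciferase, 30 min room temperature) followed 24 hr compound treatment at 37 C of rPXR cells plated 2,000 per well and preincubated 5hr; qHTS format with compounds delivered in DMSO.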

For assay [19], the target named is Nuclear receptor subfamily 1 group I member 2 (Homo sapiens) (UniProt O75469). The assay can be described thus: CYP3A4 induction through human pregnane X receptor (PXR) by small molecules, qHTS assay (AID 1346984). Further: nearly all actives have a fitted effect of over 40% in size. The procedure, abridged: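 After 24 h at 37C with compound, DPX-2 cells (HepG2, co-transfected PXR response element and CYP3A4 promoter-luciferase) got 3uM final P450-Glo Luciferin-IPA for 3 h; One-Glo luminescence followed.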

Assay [20] shares this target. The assay can be described thus: Human pregnane X receptor (PXR) activation by small molecules, qHTS assay (AID 1346985). Further: nearly all actives have a fitted effect of over 40% in size. In short, it runs like this: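 DPX-2 cells (HepG2 co-transfected with a PXR response element and a CYP3A4-promoter luciferase construct) were seeded at 2,000 per well, rested 5 hr at 37C, then exposed to DMSO-dissolved compounds for 24 hr. Activation was read as luciferase luminescence.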

A number with no mark means an inactive call. Inconclusive results are not listed. Activity calls are given as the source filed them. Unless noted, the call rests on the fitted dose curve; in most records, active means well fitted curve in the direction sought with a large enough effect in the repeat runs; inconclusive means weak or mixed curves; inactive means no such curve, though single readings can be large; an effect the other way counts as inactive or inconclusive.
On the % scale 0 is the no-effect control and ±100 the full control effect.

Thyrotropin receptor (Homo sapiens), sequence (P16473 whole entry, looked up): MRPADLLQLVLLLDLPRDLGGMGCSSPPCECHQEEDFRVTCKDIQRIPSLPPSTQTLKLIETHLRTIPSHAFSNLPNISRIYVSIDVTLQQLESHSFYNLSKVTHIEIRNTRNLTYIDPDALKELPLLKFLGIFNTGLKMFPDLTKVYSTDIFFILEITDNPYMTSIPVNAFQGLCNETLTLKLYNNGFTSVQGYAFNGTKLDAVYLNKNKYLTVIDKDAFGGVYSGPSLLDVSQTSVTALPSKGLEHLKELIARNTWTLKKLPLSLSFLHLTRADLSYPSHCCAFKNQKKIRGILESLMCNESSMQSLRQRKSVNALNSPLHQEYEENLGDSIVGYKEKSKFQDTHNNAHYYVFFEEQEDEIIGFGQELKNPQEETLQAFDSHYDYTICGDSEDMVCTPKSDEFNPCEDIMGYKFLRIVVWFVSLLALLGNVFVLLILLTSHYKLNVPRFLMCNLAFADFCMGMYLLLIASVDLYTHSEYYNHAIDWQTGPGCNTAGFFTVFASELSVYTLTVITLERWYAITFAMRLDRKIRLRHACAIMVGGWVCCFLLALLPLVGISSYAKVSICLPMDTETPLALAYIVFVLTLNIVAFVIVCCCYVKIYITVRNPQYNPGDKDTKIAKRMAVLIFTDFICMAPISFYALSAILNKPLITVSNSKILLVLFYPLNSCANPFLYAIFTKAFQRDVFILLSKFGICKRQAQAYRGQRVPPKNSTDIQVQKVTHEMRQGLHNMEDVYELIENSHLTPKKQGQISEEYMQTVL
Thyrotropin-releasing hormone receptor (Homo sapiens), sequence (P34981 whole entry, looked up): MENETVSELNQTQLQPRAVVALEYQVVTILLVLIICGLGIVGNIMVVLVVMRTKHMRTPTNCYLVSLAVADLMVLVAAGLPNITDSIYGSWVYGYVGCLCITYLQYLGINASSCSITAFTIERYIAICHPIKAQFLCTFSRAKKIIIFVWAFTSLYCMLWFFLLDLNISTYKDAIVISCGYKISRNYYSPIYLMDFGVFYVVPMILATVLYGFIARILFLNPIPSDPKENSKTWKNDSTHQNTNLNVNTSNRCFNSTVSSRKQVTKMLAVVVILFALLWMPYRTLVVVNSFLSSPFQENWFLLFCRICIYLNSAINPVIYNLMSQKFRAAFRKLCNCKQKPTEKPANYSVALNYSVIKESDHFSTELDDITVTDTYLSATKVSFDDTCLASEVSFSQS
Nuclear receptor subfamily 1 group I member 2 (Rattus norvegicus), sequence (Q9R1A7 whole entry, looked up): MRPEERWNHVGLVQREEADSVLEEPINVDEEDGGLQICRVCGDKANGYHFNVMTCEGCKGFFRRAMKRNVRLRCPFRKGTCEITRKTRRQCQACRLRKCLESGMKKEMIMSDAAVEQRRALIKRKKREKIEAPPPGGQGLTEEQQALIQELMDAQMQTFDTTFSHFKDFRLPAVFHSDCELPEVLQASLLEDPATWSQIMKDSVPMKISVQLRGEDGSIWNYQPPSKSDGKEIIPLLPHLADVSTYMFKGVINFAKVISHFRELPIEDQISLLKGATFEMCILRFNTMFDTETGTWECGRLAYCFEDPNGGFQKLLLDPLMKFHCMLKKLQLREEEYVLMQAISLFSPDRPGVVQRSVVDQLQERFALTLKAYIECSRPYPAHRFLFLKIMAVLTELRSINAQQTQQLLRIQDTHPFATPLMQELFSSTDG

With `O=C(CCS)OCC(COC(=O)CCS)(COC(=O)CCS)COC(=O)CCS`, the Potency result in assay [1], in assay [2], in [3], in assay [4], in assay [5] and in assay [6] was “inactive” each time. For the same compound, the Potency result in assay [8], in assay [9], in assay [12], in assay [13], in assay [14] and in [16] was “inactive” in each case. For the same compound, the Potency entry in assay [17] is “inactive”. The outcome in [7], in [10], in [11] and in assay [15] was inactive.
Turning to `CC(C)(C)C(O)/C=C/c1ccc2c(c1)OCO2` (centres undefined), the Potency entry in assay [1], in assay [2], in assay [3], in assay [5], in assay [6] and in [8] was “inactive” throughout. Also, the Potency entry in assay [9], in assay [12], in assay [13] and in assay [16] was “inactive” throughout. Moreover, the Potency was 23.7 µM (active) in assay [4] and 29.8 µM (active) in assay [17]. Moreover, the compound was classed as inactive in assay [7], in [10], in assay [11] and in assay [15].
As to `CC(=O)c1ccc[nH]1`, the Potency entry in [1], in assay [2], in [3], in assay [4], in assay [5] and in assay [6] was “inactive” in each case. In addition, the Potency result in assay [8], in assay [9], in assay [12], in assay [13], in assay [14] and in assay [16] was “inactive” each time. The Potency entry in assay [17] is “inactive”. Also, the compound was called inactive in assay [7], in assay [10], in [11] and in assay [15].
Turning to `CCCCCCCCCCCCCOC(=O)CCSCCC(=O)OCCCCCCCCCCCCC`, the figures for the activity change, negative = inhibition in [1] and in [4] were -0.382% [at 19 µM] and 5.83% [at 18.9 µM], respectively. Further, the activity change, negative = cytotoxicity in assay [2] was -1.3% [at 19 µM]; in assay [5] it was -8.45% [at 18.9 µM]; in assay [6], 36.2% [at 19 µM]; in assay [8] it was -1.41% [at 15.8 µM]; in [12], -0.253% [at 19 µM]. The Potency in assay [3] is 0.644 µM (active). Besides, the viability change, negative = cytotoxic in assay [7] was 16.1% [at 15.8 µM]. Also, the activation in [9] was 1.33% [at 15.8 µM]; in assay [11], 0.934% [at 11.8 µM]; in [17], 3.58% [at 19 µM]. Besides, the activity, negative = inhibition in [10] was 4.46% [at 10.5 µM]. In addition, the caspase activation in assay [13] is 0.0624% [at 19 µM]. Moreover, in assay [15], the caspase-3/7 activation is 0.789% [at 19 µM].
Consider `Oc1cccc2[nH]ccc12`, for which the Potency result in assay [1], in assay [2], in assay [3], in assay [4], in [5] and in [6] was “inactive” in each case. For the same compound, the Potency entry in assay [8], in [9], in assay [12], in assay [13], in assay [14] and in assay [16] was “inactive” each time. Moreover, the Potency entry in assay [17] is “inactive”. The compound was classed as inactive in assay [7], in [10], in assay [11] and in assay [15].
For `CNc1c2c(nn1C)CCCC2`, the Potency entry in assay [1], in [2], in [3], in assay [4], in [5] and in [6] was “inactive” throughout. In addition, the Potency result in assay [8], in assay [9], in [12], in assay [13], in assay [14] and in [16] was “inactive” each time. For the same compound, the Potency result in assay [17], in [19] and in [20] was “inactive” each time. Also, the compound was classed as inactive in assay [7], in assay [10], in assay [11] and in assay [15]. Besides, the max activation in assay [18] is -2.75%.
On to `NC(=O)CCCCC(N)=O`, for which the Potency entry in [1], in [2], in [3], in assay [4], in assay [5] and in assay [6] was “inactive” in each case. The Potency entry in [8], in [9], in assay [12], in assay [13], in assay [14] and in assay [16] was “inactive” each time. Besides, in [17], the Potency result is “inactive”. The compound was called inactive in [7], in assay [10], in [11] and in assay [15].

For the origin of these results see PubChem BioAssay (Tox21).
